Test results: PubChem BioAssay AID652183 (National Center for Advancing Translational Sciences (NCATS), 2013)
Records with an inconclusive call do not appear. Active and inactive are the calls of the source. Calls come from the whole dose curve; as a rule, active = well fitted inhibition curve with a large enough effect; inconclusive = small, poorly fitted or top-dose-only effect; inactive = no such curve, though single readings can be large or run the other way.

Assay: qHTS Assay for Lipid Storage Modulators: Differentiation Assay against Probe and Analogs
Settings: 3T3-L1 adipocyte differentiation, BODIPY lipid imaging, 8 d; series mostly up to 20 µM
Description: Storing lipids as a reservoir for energy or the anabolism of elementary metabolites is a common feature of probably all cells and is conserved from bacteria to humans. The universal cellular lipid storage organelle is the so-called lipid storage droplet (LD). Although ubiquitous, LDs share a simple structure composed of a hydrophobic core that harbors the storage lipids, which is shielded by a droplet-specific phospholipid monolayer to which proteins are attached. The current model of LD biogenesis involves an incorporation of the lipid core into the membrane leaflets of the endoplasmic reticulum (ER) followed by a subsequent budding-like maturation of a LD, which ultimately pinches off. Once released, LD volume can increase by localized lipogenesis or fusion of existing droplets. Storage lipids are re-mobilized enzymatically by lipase activity. Lipase regulation in the adipocyte is heavily studied and involves multiple components including catecholamine signaling, the LD-associated proteins Perilipin and comparative gene identification-58 (CGI-58) and at least two lipases named hormone sensitive lipase (HSL) and adipocyte triglyceride lipase (ATGL). LD regulation outside of the adipocyte is poorly understood and only few components are known. However, there is an urgent need to learn more about ectopic fat depots as mislocalized storage of lipids, for example in the liver or muscle, is an eminent health problem associated with insulin resistance or the metabolic syndrome. We developed a laser-scanning cytometer assay to enable 1,536-well screening and combined the results of the small molecules screen with an RNAi database based on lipid storage. […] NIH Chemical Genomics Center [NCGC] MLPCN Grant: MH085686 Assay Submitter (PI): Mathias Beller, Max-Planck-Institut fur Biophysikalische Chemie
3T3L1 cells were obtained from ATCC (CL-173). Pre-adipocyte medium (PM-1), differentiation medium (DM-2) and after adipocyte medium (AM-1) were purchased from Zen-Bio (# PM-1-L1, DM-2-L1, AM-1-L1). 200 uL of PM-1containing 3,000 cells was dispensed into each well of a 96-well plate (Corning, #3340), and the assay plates were incubated at 37 °C, 95% humidity and 5% CO2 for 3-5 days. The differentiation of pre-adipocyte to adipocyte was induced by removing the pre-adipocyte medium and replacing with 200 uL of differentiation medium. 1 uL of compounds at different concentrations dissolved in differentiation medium were added to the assay plates, along with medium exchange for differentiation to test their effects on adipocyte differentiation. The final DMSO concentration was 0.5%.Triacsin C (Sigma-Aldrich T-4540), an inhibitor of long-chain fatty acyl CoA synthetase that blocks synthesis of triglycerides, was used as a positive control for lipid under-storage. After 3 days, differentiation medium was replaced with adipocyte maintenance medium and assay plates were incubated for 5 days. Aspirated the medium, then Cells were fixed using 4% of paraformaldehyde in PBS for 30 minutes at room temperature, washed 3 times with PBS buffer. Finally, the cells were stained using 200 uL of PBS containing BODIPY lipid dye 493/530 (1:2000 dilution, Molecular Probes), Hoechst 33342 (1:1000 dilution, Life Technologies, #H3570) and CellMask deep red dye (1:10,000 dilution, Life Technologies, #H32721) with Washer dispenser EL406(Biotek). Images were acquired using InCell 2000 (GE), number of cells, number of lipids, size of lipids and cells were analysis using GE Investigator software.
For `CCOc1ccc(CCNC(=O)c2ccc3ccccc3n2)cc1OCC`, the Potency was “inactive”.
With `CC(C)Oc1ccc(CCNC(=O)c2cc3sccc3n2Cc2ccccc2)cc1OC(C)C` the Potency was 3980 nM (active).
With `CCOc1ccc(CCNC(=O)c2ccnn2Cc2cccc(C)c2)cc1OCC` the Potency was 2820 nM (active).
In the case of `CCOC(=O)C1CCN(C(=O)C(C)(C)NC(=O)Nc2ccc(-c3ccccc3)cc2)CC1`, the Potency was 1120 nM (active).
In the case of `CCOc1ccc(CCNC(=O)c2cc3sccc3n2CCN2CCOCC2)cc1OCC`, the Potency was “inactive”.
For `CCOc1cc(F)c(CCNC(=O)c2cc3sccc3n2Cc2ccccc2)cc1OCC`, the Potency was “inactive”.
For `O=C(NC1CCCc2c1cnn2-c1cccc(O)c1)c1ccccn1` (stereo not given), the Potency was 3160 nM (active).
For `CCOC(=O)C1CCN(C(=O)C2(NC(=O)Nc3ccccc3Cl)CCC2)CC1`, the Potency was 2820 nM (active).
With `CCOc1cc(CCNC(=O)c2cc3sccc3n2Cc2ccccc2)cc(F)c1OCC` the Potency was 2820 nM (active).
With `CCn1c(C(=O)NCCc2ccc(OC)cc2)cc2sccc21` the Potency was 12600 nM (active).
